# Laboratory results reported in PubChem BioAssay (NCI).
# The panel holds about 79,000 compounds, 15% with a hit somewhere; the sample as a whole holds those more often. Values without a mark were called inactive. Activity calls are given as the source filed them. Cut-off read from the data, not from the text of the source: active = growth inhibition above about 70%; inactive = the rest.
# How the values were obtained:
# [1] = NCI Yeast Anticancer Drug Screen. Data for the rad52 strain (AID 147);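 note: 0% = growth of vehicle-treated control cultures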; conditions: S. cerevisiae rad52 mutant growth inhibition, stronger effect = higher value
# Procedure, shortened: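 Here a repair-compromised yeast strain receives each compound; its growth is then quantified and normalised to vehicle-only controls.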
# [2] = NCI Yeast Anticancer Drug Screen. Data for the wt1 strain (AID 149);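 note: 0% = growth of vehicle-treated wt1 cultures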; conditions: S. cerevisiae wt1 strain (SPY 50644) growth inhibition, stronger effect = higher value
# Procedure, shortened: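 Compounds are added to wt1 yeast cultures. Growth is then measured. Inhibition is expressed relative to vehicle-treated controls.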
# [3] = NCI Yeast Anticancer Drug Screen. Data for the rad50EPP+ strain (AID 151);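 note: 0% = growth of vehicle-treated control cultures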; conditions: S. cerevisiae rad50 mutant strain, stronger effect = higher value
# Procedure, shortened: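 Read-out is yeast growth inhibition relative to vehicle; cells used were the rad50EPP+ strain.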
# [4] = NCI Yeast Anticancer Drug Screen. Data for the mgt1 strain (AID 153); conditions: S. cerevisiae mgt1 mutant growth inhibition, stronger effect = higher value
# Procedure, shortened: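 Measured: inhibition of mgt1 yeast growth by compound, normalized to vehicle-treated cultures.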
# [5] = NCI Yeast Anticancer Drug Screen. Data for the rad50 strain (AID 155);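 note: 0% = growth of vehicle-only cultures of the same strain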; conditions: S. cerevisiae rad50 strain growth inhibition, stronger effect = higher value
# Procedure, shortened: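 Inhibition values express reduced yeast growth in compound-treated cultures relative to vehicle-treated controls.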
# [6] = NCI Yeast Anticancer Drug Screen. Data for the mec2-1 strain (AID 157); conditions: S. cerevisiae mec2-1 strain, stronger effect = higher value
# Procedure, shortened: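 Using mec2-1 yeast: add compound, measure growth, express inhibition versus vehicle-treated cultures.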
# [7] = NCI Yeast Anticancer Drug Screen. Data for the rad14 strain (AID 159);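 note: 0% = growth of vehicle-treated control cultures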; conditions: S. cerevisiae rad14 strain growth inhibition, stronger effect = higher value
# Procedure, shortened: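 A mutant yeast strain defective in DNA damage repair is treated with compound; inhibition of its growth is scored against untreated, vehicle-exposed cultures.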
# [8] = NCI Yeast Anticancer Drug Screen. Data for the sgs1 mgt1 strain (AID 161);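 note: 0% = growth of cultures given vehicle only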; conditions: S. cerevisiae sgs1 mgt1 strain, stronger effect = higher value
# Procedure, shortened: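 Percent growth inhibition was derived by comparing compound-exposed mutant yeast with vehicle-exposed cultures. The strain carries alterations in DNA damage repair.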
# [9] = NCI Yeast Anticancer Drug Screen. Data for the CLN2oe strain (AID 163);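 note: 0% = growth of vehicle-only control cultures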; conditions: S. cerevisiae CLN2oe strain, stronger effect = higher value
# Procedure, shortened: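 Whole-cell yeast growth assay. A strain engineered for altered cell-cycle control received compound, and inhibition relative to vehicle-treated cultures was recorded.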
# [10] = NCI Yeast Anticancer Drug Screen. Data for the cln2 rad14 strain (AID 165);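 note: 0% = growth equal to vehicle treated cultures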; conditions: S. cerevisiae cln2 rad14 strain, stronger effect = higher value
# Procedure, shortened: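 Yeast strain cln2 rad14, bearing defects in cell cycle control and DNA repair, serves as the test system; values reflect growth inhibition compared with vehicle.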
# [11] = NCI Yeast Anticancer Drug Screen. Data for the bub3 strain (AID 167); conditions: S. cerevisiae bub3 mutant strain, stronger effect = higher value
# Procedure, shortened: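 Steps: expose the mutant yeast strain to compound; grow alongside vehicle-treated cultures; measure growth; express inhibition against the vehicle cultures.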
# [12] = NCI Yeast Anticancer Drug Screen. Data for the wt2 strain (AID 169);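 note: 0% = growth of vehicle-treated yeast cultures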; conditions: S. cerevisiae wt2 strain growth inhibition, stronger effect = higher value
# Procedure, shortened: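 Treated yeast vs. vehicle-treated yeast: growth inhibition determined.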
# [13] = NCI Yeast Anticancer Drug Screen. Data for the mlh1 strain (AID 171);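 note: 0% = growth of vehicle-treated control cultures of the same strain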; conditions: S. cerevisiae mlh1 strain growth inhibition, stronger effect = higher value
# Procedure, shortened: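 A yeast strain with a defined genetic lesion serves as the test organism. Cultures receive compound or vehicle, and growth is measured.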
# [14] = NCI Yeast Anticancer Drug Screen. Data for the sgs1 strain (AID 173);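 note: 0% = growth of vehicle-only control cultures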; conditions: S. cerevisiae sgs1 mutant, stronger effect = higher value
# Procedure, shortened: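 A genetically defined yeast mutant is incubated with the test compound, and its growth is compared to that of the same strain given vehicle.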
# [15] = NCI Yeast Anticancer Drug Screen. Data for the mlh1 rad18 strain (AID 175); conditions: S. cerevisiae mlh1 rad18 strain growth inhibition, stronger effect = higher value
# Procedure, shortened: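 Steps: expose repair-defective yeast to compound; measure growth; express inhibition against vehicle-treated controls.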
# [16] = NCI Yeast Anticancer Drug Screen. Data for the rad18 strain (AID 177); conditions: S. cerevisiae rad18 mutant growth inhibition, stronger effect = higher value
# Procedure, shortened: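 Measured value is growth inhibition of a yeast strain bearing a DNA repair alteration, referenced to vehicle-treated cells.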
# [17] = at 5.0 µM (retest, dose inferred, filed as 0.5)
# [18] = at 50.0 µM (retest, dose inferred, filed as 5.0)
compound,measurement,setting,value
O=P(Oc1ccc(Cl)cc1)(Oc1ccc(Cl)cc1)N1CC1,growth inhibition,[1]; at 1.2 µM,-1%
same,growth inhibition,[1]; at 3.7 µM,1%
same,growth inhibition,[1]; at 11.0 µM,0%
same,growth inhibition,[1]; at 33.0 µM,8%
same,growth inhibition,[1]; at 100.0 µM,53%
same,growth inhibition,[2]; at 1.2 µM,-2%
same,growth inhibition,[2]; at 3.7 µM,-6%
same,growth inhibition,[2]; at 11.0 µM,-4%
same,growth inhibition,[2]; at 33.0 µM,-2%
same,growth inhibition,[2]; at 100.0 µM,2%
same,growth inhibition,[3]; at 1.2 µM,-3%
same,growth inhibition,[3]; at 3.7 µM,-1%
same,growth inhibition,[3]; at 11.0 µM,4%
same,growth inhibition,[3]; at 33.0 µM,6%
same,growth inhibition,[3]; at 100.0 µM,-4%
same,growth inhibition,[4]; at 1.2 µM,-6%
same,growth inhibition,[4]; at 3.7 µM,-3%
same,growth inhibition,[4]; at 11.0 µM,-5%
same,growth inhibition,[4]; at 33.0 µM,-4%
same,growth inhibition,[4]; at 100.0 µM,49%
same,growth inhibition,[5]; at 1.2 µM,2%
same,growth inhibition,[5]; at 3.7 µM,1%
same,growth inhibition,[5]; [17],-9%
same,growth inhibition,[5]; at 11.0 µM,2%
same,growth inhibition,[5]; at 33.0 µM,8%
same,growth inhibition,[5]; [18],43%
same,growth inhibition,[5]; at 50.0 µM,4.75%
same,growth inhibition,[5]; at 100.0 µM,79% (active)
same,growth inhibition,[6]; at 1.2 µM,-3%
same,growth inhibition,[6]; at 3.7 µM,-1%
same,growth inhibition,[6]; [17],4%
same,growth inhibition,[6]; at 11.0 µM,-2%
same,growth inhibition,[6]; at 33.0 µM,-1%
same,growth inhibition,[6]; [18],6%
same,growth inhibition,[6]; at 50.0 µM,14.3%
same,growth inhibition,[6]; at 100.0 µM,28%
same,growth inhibition,[7]; at 1.2 µM,0%
same,growth inhibition,[7]; at 3.7 µM,1%
same,growth inhibition,[7]; at 11.0 µM,5%
same,growth inhibition,[7]; at 33.0 µM,19%
same,growth inhibition,[7]; at 100.0 µM,90% (active)
same,growth inhibition,[8]; [17],-10%
same,growth inhibition,[8]; [18],35%
same,growth inhibition,[8]; at 50.0 µM,18.9%
same,growth inhibition,[9]; at 1.2 µM,-4%
same,growth inhibition,[9]; at 3.7 µM,-5%
same,growth inhibition,[9]; at 11.0 µM,6%
same,growth inhibition,[9]; at 33.0 µM,14%
same,growth inhibition,[9]; at 100.0 µM,48%
same,growth inhibition,[10]; [17],-17%
same,growth inhibition,[10]; [18],48%
same,growth inhibition,[10]; at 50.0 µM,9.3%
same,growth inhibition,[11]; at 1.2 µM,-4%
same,growth inhibition,[11]; at 3.7 µM,-2%
same,growth inhibition,[11]; [17],-23%
same,growth inhibition,[11]; at 11.0 µM,-5%
same,growth inhibition,[11]; at 33.0 µM,2%
same,growth inhibition,[11]; [18],27%
same,growth inhibition,[11]; at 50.0 µM,34.4%
same,growth inhibition,[11]; at 100.0 µM,32%
same,growth inhibition,[12]; at 1.2 µM,-11%
same,growth inhibition,[12]; at 3.7 µM,-13%
same,growth inhibition,[12]; at 11.0 µM,-14%
same,growth inhibition,[12]; at 33.0 µM,-8%
same,growth inhibition,[12]; at 100.0 µM,46%
same,growth inhibition,[13]; at 1.2 µM,-3%
same,growth inhibition,[13]; at 3.7 µM,-3%
same,growth inhibition,[13]; at 11.0 µM,-4%
same,growth inhibition,[13]; at 33.0 µM,2%
same,growth inhibition,[13]; at 100.0 µM,59%
same,growth inhibition,[14]; at 1.2 µM,-1%
same,growth inhibition,[14]; at 3.7 µM,-23%
same,growth inhibition,[14]; at 11.0 µM,2%
same,growth inhibition,[14]; at 33.0 µM,13%
same,growth inhibition,[14]; at 100.0 µM,92% (active)
same,growth inhibition,[15]; [17],-8%
same,growth inhibition,[15]; [18],83% (active)
same,growth inhibition,[15]; at 50.0 µM,32.1%
same,growth inhibition,[16]; at 1.2 µM,-5%
same,growth inhibition,[16]; at 3.7 µM,-1%
same,growth inhibition,[16]; at 11.0 µM,0%
same,growth inhibition,[16]; at 33.0 µM,3%
same,growth inhibition,[16]; at 100.0 µM,47%
CC1(Cl)CC(C)(/C=C/Cl)C(Cl)CC1Cl (stereo not drawn),growth inhibition,[1]; at 1.2 µM,6%
same,growth inhibition,[1]; at 3.7 µM,8%
same,growth inhibition,[1]; at 11.0 µM,13%
same,growth inhibition,[1]; at 33.0 µM,22%
same,growth inhibition,[1]; at 100.0 µM,43%
same,growth inhibition,[2]; at 1.2 µM,3%
same,growth inhibition,[2]; at 3.7 µM,3%
same,growth inhibition,[2]; at 11.0 µM,3%
same,growth inhibition,[2]; at 33.0 µM,10%
same,growth inhibition,[2]; at 100.0 µM,35%
same,growth inhibition,[3]; at 1.2 µM,2%
same,growth inhibition,[3]; at 3.7 µM,0%
same,growth inhibition,[3]; at 11.0 µM,6%
same,growth inhibition,[3]; at 33.0 µM,15%
same,growth inhibition,[3]; at 100.0 µM,24%
same,growth inhibition,[4]; at 1.2 µM,2%
same,growth inhibition,[4]; at 3.7 µM,1%
same,growth inhibition,[4]; at 11.0 µM,3%
same,growth inhibition,[4]; at 33.0 µM,5%
same,growth inhibition,[4]; at 100.0 µM,43%
same,growth inhibition,[5]; at 1.2 µM,-1%
same,growth inhibition,[5]; at 3.7 µM,-8%
same,growth inhibition,[5]; [17],12%
same,growth inhibition,[5]; at 11.0 µM,-3%
same,growth inhibition,[5]; at 33.0 µM,28%
same,growth inhibition,[5]; [18],-8%
same,growth inhibition,[5]; at 50.0 µM,58.6%
same,growth inhibition,[5]; at 100.0 µM,48%
same,growth inhibition,[6]; at 1.2 µM,5%
same,growth inhibition,[6]; at 3.7 µM,3%
